According to PubChem BioAssay (NCATS):
Inconclusive results are not listed. Calls of active or inactive are those of the source. Calls come from the whole dose curve; as a rule, active = well fitted cell-killing curve with a large enough effect; inconclusive = small, poorly fitted or top-dose-only effect, or effect the other way; inactive = flat fitted curve, though single readings scatter. Where a SMILES comes first, the peptide text is derived from it. The star is where a group is joined. AFC = O=c1cc(C(F)(F)F)c2ccc(N*)cc2o1

Legend:
Test in all cases: Primary qHTS to identify gynecologic anti-cancer compounds using libraries of approved drugs and bioactive compounds (AID 1345084); note: nearly all actives have a fitted effect of over 55% in size
Conditions in all cases: Gynecologic cancer cell panel viability, ATPlite luminescence, 48 h; series mostly up to 57.5 µM
[1] = system: JEG-3
Outline: (§1)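 Luminescence from the ATPlite ATP-monitoring reagent indicates viable cell number; lower signal means cytotoxicity. Cells received compound 16 h after seeding and were exposed for 48 h across five concentrations.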

[2] = system: OV90
Outline: as §1

[3] = system: PA-1
Outline: as §1

[4] = system: SKOV3
Outline: as §1

[5] = system: Tov-21-G
Outline: as §1

[6] = system: Tov112D
Outline: as §1
% is set by controls: 0 for no effect and ±100 for the full control effect.

COc1cc(O)cc(C)c1C(=O)OC1C(CO)OC(OC2C(O)C(O)C(O)C(O)C2O)C(O)C1O (stereo unspecified)
inactive: Potency [1] | Potency [2] | Potency [3] | Potency [4] | Potency [5] | Potency [6]

C=C1C[C@]23C[C@H]1CC[C@H]2[C@@]12CC[C@H](O)[C@@](C)(C(=O)O1)[C@H]2[C@@H]3C(=O)O
inactive: Potency [1] | Potency [2] | Potency [3] | Potency [4] | Potency [5] | Potency [6]

C[C@H]1CC[C@@]2(OC1)O[C@H]1CC3C4CC[C@H]5C[C@@H](O)[C@H](O)C[C@]5(C)C4=CC(=O)[C@]3(C)[C@H]1[C@@H]2C (stereo partly specified)
inactive: Potency [1] | Potency [2] | Potency [3] | Potency [4] | Potency [5] | Potency [6]

CC(C)C(C#N)O[C@@H]1O[C@H](CO[C@@H]2O[C@@H](C)[C@H](O)[C@@H](O)[C@H]2O)[C@@H](O)[C@H](O)[C@H]1O (stereo partly specified)
inactive: Potency [1] | Potency [2] | Potency [3] | Potency [4] | Potency [5] | Potency [6]

COC(=O)N(C)c1c(N)nc(-c2nn(Cc3ccccc3F)c3ncccc23)nc1N
inactive: Potency [1] | Potency [2] | Potency [3] | Potency [4] | Potency [5] | Potency [6]

C/C=C1\[C@H](O[C@@H]2O[C@H](CO)[C@@H](O)[C@H](O)[C@H]2O)OC=C(C(=O)OC)[C@H]1CC(=O)OC[C@H]1O[C@@H](OCCc2ccc(O)cc2)[C@H](O)[C@@H](O)[C@@H]1O
inactive: Potency [1] | Potency [2] | Potency [3] | Potency [4] | Potency [5] | Potency [6]

C=CC(C)(C)C12C=C(OC)C(=O)N3C(C(C)C)C(=O)NC31N(OC)c1ccccc12 (stereo unspecified)
inactive: Potency [1] | Potency [2] | Potency [3] | Potency [4] | Potency [5] | Potency [6]

COC(=O)CC(C)(O)CC(=O)OCc1ccc(O[C@@H]2O[C@H](CO)[C@@H](O)[C@H](O)[C@H]2O)cc1 (stereo partly specified)
inactive: Potency [1] | Potency [2] | Potency [3] | Potency [4] | Potency [5] | Potency [6]

CC(=O)O[C@@H]1[C@@H](O)[C@H](C)O[C@@H](O[C@H]2[C@@H]3C=CO[C@@H](O[C@@H]4O[C@H](CO)[C@@H](O)[C@H](O)[C@H]4O)[C@@H]3[C@@]3(CO)O[C@@H]23)[C@@H]1OC(=O)/C=C/c1ccccc1
inactive: Potency [1] | Potency [2] | Potency [3] | Potency [4] | Potency [5] | Potency [6]

C[C@@H]1O[C@@H](OC[C@H]2O[C@@H](OC(CCCCc3ccc(O)cc3)CCc3ccc(O)cc3)[C@H](O)[C@@H](O)[C@@H]2O)[C@H](O)[C@H](O)[C@H]1O (stereo partly specified)
inactive: Potency [1] | Potency [2] | Potency [3] | Potency [4] | Potency [5] | Potency [6]

COc1c(C)c(OCC(O)C(C)(C)O)cc2c1COC2=O (stereo unspecified)
inactive: Potency [1] | Potency [2] | Potency [3] | Potency [4] | Potency [5] | Potency [6]

CC1(C)CC[C@]2(C(=O)O)CC[C@]3(C)C(=CCC4[C@@]5(C)CC[C@H](O[C@@H]6O[C@H](CO)[C@@H](O)[C@H](O)[C@H]6O[C@@H]6O[C@H](CO)[C@@H](O)[C@H](O)[C@H]6O)[C@@](C)(CO)C5CC[C@]43C)[C@@H]2C1 (stereo partly specified)
inactive: Potency [1] | Potency [2] | Potency [3] | Potency [4] | Potency [5] | Potency [6]

CC1OC(OC2C(CO)OC(OCC3OC(OC(=O)C45CCC(C)(C)CC4C4=CCC6C7(C)CCC(OC8OC(CO)C(O)C(OC9OC(CO)C(O)C(O)C9O)C8O)C(C)(C)C7CCC6(C)C4(C)CC5)C(O)C(O)C3O)C(O)C2O)C(O)C(O)C1OC1OC(CO)C(O)C(O)C1O (stereo unspecified)
inactive: activity change, negative = cytotoxicity [1] 7.02% [at 6.55 µM] | activity change, negative = cytotoxicity [2] 6.18% [at 6.55 µM] | activity change, negative = cytotoxicity [3] 2.62% [at 6.55 µM] | activity change, negative = cytotoxicity [4] 13.6% [at 6.55 µM] | activity change, negative = cytotoxicity [5] 3.67% [at 6.55 µM] | activity change, negative = cytotoxicity [6] -6.51% [at 6.55 µM]

O=C1CCC(=O)N(O)CCCCCNC(=O)CCC(=O)N(O)CCOCCNC(=O)CCC(=O)N(O)CCCCCN1
inactive: Potency [1] | Potency [2] | Potency [3] | Potency [4] | Potency [5] | Potency [6]

O=C1NC(Cc2c[nH]c3ccccc23)C(=O)NC1Cc1c[nH]c2ccccc12 (stereo unspecified)
inactive: Potency [1] | Potency [2] | Potency [3] | Potency [4] | Potency [5] | Potency [6]

COc1ccc(/C=C/C(=O)O[C@@H]2[C@@H](O)[C@@H](O)[C@H](O[C@@H]3C=C(CO)[C@H]4[C@H](O[C@@H]5O[C@H](CO)[C@@H](O)[C@H](O)[C@H]5O)OC=C[C@H]43)O[C@H]2C)cc1O
inactive: Potency [1] | Potency [2] | Potency [3] | Potency [4] | Potency [5] | Potency [6]

CC(C)(C)c1cc(Br)cc([C@H](CC(=O)O)NC(=O)CNC(=O)c2cc(O)cc(NC3=NCC(O)CN3)c2)c1 (stereo partly specified)
inactive: Potency [1] | Potency [2] | Potency [3] | Potency [4] | Potency [5] | Potency [6]

Cn1nc(C(C)(C)C)cc1C(=O)NC(Cc1cccc(Cl)c1)C(=O)NCC#N (stereo unspecified)
inactive: Potency [1] | Potency [2] | Potency [3] | Potency [4] | Potency [5] | Potency [6]

OC[C@H]1O[C@@H](OC(CCCCc2ccc(O)cc2)CCc2ccc(O)cc2)[C@H](O)[C@@H](O)[C@@H]1O (stereo partly specified)
inactive: Potency [1] | Potency [2] | Potency [3] | Potency [4] | Potency [5] | Potency [6]

CC(=O)OC1C(c2ccccc2)CCC(c2ccccc2)C1OC(C)=O (stereo unspecified)
inactive: Potency [1] | Potency [2] | Potency [3] | Potency [4] | Potency [5] | Potency [6]

COc1c2c(cc3c1-c1c(cc4c(c1OC)OCO4)CC(C)C(C)C3)OCO2 (stereo unspecified)
inactive: Potency [1] | Potency [2] | Potency [3] | Potency [4] | Potency [5] | Potency [6]

CC(O)CCC1C(CO[C@@H]2O[C@H](CO)[C@@H](O)[C@H](O)[C@H]2O)CC(O)CC1(C)C (stereo partly specified)
inactive: Potency [1] | Potency [2] | Potency [3] | Potency [4] | Potency [5] | Potency [6]

Cc1cc(Cl)ccc1COc1ccnn1-c1cc(C(=O)O)ccn1
inactive: Potency [1] | Potency [2] | Potency [3] | Potency [4] | Potency [5] | Potency [6]

C[C@@H]1O[C@@H](O[C@@H]2CO[C@@H](O[C@H]3CC[C@@]4(C)C(CC[C@]5(C)C4CC=C4[C@@H]6CC(C)(C)CC[C@]6(C(=O)O[C@@H]6O[C@H](CO)[C@@H](O)[C@H](O)[C@H]6O)CC[C@]45C)[C@]3(C)CO)[C@H](O)[C@H]2O[C@@H]2O[C@H](CO)[C@@H](O)[C@H](O)[C@H]2O)[C@H](O)[C@H](O)[C@H]1O (stereo partly specified)
inactive: activity change, negative = cytotoxicity [1] -4.12% [at 11.6 µM] | activity change, negative = cytotoxicity [2] -13.3% [at 11.6 µM] | activity change, negative = cytotoxicity [3] -2.56% [at 11.6 µM] | activity change, negative = cytotoxicity [4] 6.8% [at 11.6 µM] | activity change, negative = cytotoxicity [5] 4.72% [at 11.6 µM] | activity change, negative = cytotoxicity [6] 0.619% [at 11.6 µM]

CC(=O)N[C@@H](Cc1c[nH]c2ccccc12)C(=O)N[C@@H](CCC(=O)O)C(=O)N[C@@H](Cc1cnc[nH]1)C(=O)N[C@@H](CC(=O)O)C(=O)Nc1ccc2c(C(F)(F)F)cc(=O)oc2c1 (Ac-WEHD-{AFC})
inactive: Potency [1] | Potency [2] | Potency [3] | Potency [4] | Potency [5] | Potency [6]

CCCC(=O)NCCc1csc(-c2ccc(Cl)cc2)n1
inactive: Potency [1] | Potency [2] | Potency [3] | Potency [4] | Potency [5] | Potency [6]

C=C(C)C1CC[C@]2(C(=O)O)CC[C@]3(C(=O)O)[C@H](CCC4[C@@]5(C)CC[C@H](O)C(C)(C)C5CC[C@]43C)C12 (stereo partly specified)
inactive: Potency [1] | Potency [2] | Potency [3] | Potency [4] | Potency [5] | Potency [6]

CC1(C)CCCC2(C)C1CC(=O)C13CC(CCC12)C(O)(CO)C3 (stereo unspecified)
inactive: Potency [1] | Potency [2] | Potency [3] | Potency [4] | Potency [5] | Potency [6]

C[C@@H]1N[C@H]2N(C1=O)c1ccccc1[C@@]2(O)C[C@@H]1C(=O)N[C@@H](C)c2nc3ccccc3c(=O)n21
inactive: Potency [1] | Potency [2] | Potency [3] | Potency [4] | Potency [5] | Potency [6]

CC1C(=O)CC2C3CCC(C(=O)O)C12CC3(C)CO (stereo unspecified)
inactive: Potency [1] | Potency [2] | Potency [3] | Potency [4] | Potency [5] | Potency [6]

Nc1nc(-n2cc(C(=O)O)c(=O)c3cc(F)c(N4CC(O)C4)c(Cl)c32)c(F)cc1F
inactive: Potency [1] | Potency [2] | Potency [3] | Potency [4] | Potency [5] | Potency [6]

COc1ccc(/C=C/C(=O)O[C@@H]2[C@@H](O)[C@H](C)O[C@@H](O[C@H]3[C@@H]4C=CO[C@@H](O[C@H]5O[C@@H](CO)[C@H](O)[C@@H](O)[C@@H]5O)[C@@H]4[C@@]4(CO)O[C@@H]34)[C@@H]2OC(C)=O)cc1
inactive: Potency [1] | Potency [2] | Potency [3] | Potency [4] | Potency [5] | Potency [6]

COc1cc(/C=C/C(=O)O[C@H]2[C@H](O)[C@@H](CO)O[C@@]2(CO)O[C@H]2O[C@H](CO)[C@@H](O)[C@H](O)[C@H]2O)ccc1O
inactive: Potency [1] | Potency [2] | Potency [3] | Potency [4] | Potency [5] | Potency [6]

COc1c2c(c(C)c3c1C(=O)OC3)OC1(C)CC(O)C(C(C)(C)O)C(C)(CCC(=O)O)C1C2 (stereo unspecified)
inactive: Potency [1] | Potency [2] | Potency [3] | Potency [4] | Potency [5] | Potency [6]

COc1ccc2c(OC)c3ccoc3nc2c1OC
inactive: Potency [1] | Potency [2] | Potency [3] | Potency [4] | Potency [5] | Potency [6]

CC(C)(C)C(=O)CN1C(=O)[C@H](NC(=O)Nc2cccc(C(=O)O)c2)CN(C2CCCCC2)c2ccccc21
inactive: Potency [1] | Potency [2] | Potency [3] | Potency [4] | Potency [5] | Potency [6]
